Reference: PubChem BioAssay (NCATS)
Records with an inconclusive call do not appear. A call without a number means that no potency is given here. The source made the active and inactive calls. The call rests on the fitted dose curve; in most records, active means well fitted curve in the direction sought with a large enough effect; inconclusive means small, poorly fitted or top-dose-only effect, or another doubt; inactive means no such curve, though single readings can be large; an effect the other way counts as inactive or inconclusive.

Legend:
[1] = qHTS of pediatric cancer cell lines to identify multiple opportunities for drug repurposing: Primary screen for TC32 cells (AID 1347089); further: nearly all actives have a fitted effect of over 60% in size; further: potency means the concentration at half of the fitted maximal effect
Method in brief: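 TC32 cells, 500-1,000/well in growth medium, compound-treated 48 h at 37 °C; viability from CellTiter-Glo luminescence. Primary screen: MIPE 11-point (0.78 nM–46 µM final), NPC 8-point (0.59 nM–46 µM final); confirmatory at 11-point dilutions.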

[2] = qHTS of pediatric cancer cell lines to identify multiple opportunities for drug repurposing: Primary screen for DAOY cells (AID 1347090); further: nearly all actives have a fitted effect of over 55% in size; further: potency means the concentration at half of the fitted maximal effect
Method in brief: (§1)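 Eight- or eleven-point concentration series, 48 h treatment at 37 degrees C in growth media; readout CellTiter-Glo luminescence. Potency and efficacy were taken from the concentration-response curves.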

[3] = qHTS of pediatric cancer cell lines to identify multiple opportunities for drug repurposing: Primary screen for SJ-GBM2 cells (AID 1347091); further: potency means the concentration at half of the fitted maximal effect
Method in brief: as §1

[4] = qHTS of pediatric cancer cell lines to identify multiple opportunities for drug repurposing: Primary screen for A673 cells (AID 1347092); further: nearly all actives have a fitted effect of over 45% in size; further: potency means the concentration at half of the fitted maximal effect
Method in brief: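 A673 cells (500-1,000 cells/well) were treated 48 hours at 37 degrees C with compounds at 11-point (0.78 nM to 46 µM) or 8-point (0.59 nM to 46 µM) dilutions. Viability read by CellTiter-Glo luminescence; concentration-response curves fitted.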

[5] = qHTS of pediatric cancer cell lines to identify multiple opportunities for drug repurposing: Primary screen for SK-N-MC cells (AID 1347093); further: potency means the concentration at half of the fitted maximal effect
Method in brief: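 Metabolically active cells were quantified by ATP-dependent luminescence (CellTiter-Glo, 15 min at room temperature) following 48 h treatment. Cells had been plated at 500-1,000 per well and settled for 5 h beforehand.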

[6] = qHTS of pediatric cancer cell lines to identify multiple opportunities for drug repurposing: Primary screen for BT-37 cells (AID 1347094); further: potency means the concentration at half of the fitted maximal effect
Method in brief: (§2)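 ATP-based luminescence (CellTiter-Glo) quantifies viability after a 48-hour exposure. Compounds are dosed across 8 or 11 final concentrations; DMSO and 2.3 µM bortezomib serve as controls.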

[7] = qHTS of pediatric cancer cell lines to identify multiple opportunities for drug repurposing: Primary screen for NB-EBc1 cells (AID 1347095); further: potency means the concentration at half of the fitted maximal effect
Method in brief: as §2

[8] = qHTS of pediatric cancer cell lines to identify multiple opportunities for drug repurposing: Primary screen for U-2 OS cells (AID 1347096); further: nearly all actives have a fitted effect of over 50% in size; further: potency means the concentration at half of the fitted maximal effect
Method in brief: (§3)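 Cells (500-1,000/well) in growth media were settled 5 h at 37 degrees C, then given compounds for 48 h. Viability was read as CellTiter-Glo luminescence. Primary runs used MIPE at 11 points (0.78 nM-46 µM) and NPC at 8 points (0.59 nM-46 µM); follow-ups used 11 points.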

[9] = qHTS of pediatric cancer cell lines to identify multiple opportunities for drug repurposing: Primary screen for Saos-2 cells (AID 1347097); further: nearly all actives have a fitted effect of over 40% in size; further: potency means the concentration at half of the fitted maximal effect
Method in brief: as §2

[10] = qHTS of pediatric cancer cell lines to identify multiple opportunities for drug repurposing: Primary screen for SK-N-SH cells (AID 1347098); further: nearly all actives have a fitted effect of over 65% in size; further: potency means the concentration at half of the fitted maximal effect
Method in brief: (§4)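 Cells (500-1,000/well) rested 5 h, then received compounds for 48 h; metabolically active cells were measured by CellTiter-Glo luminescence. Final concentrations spanned up to 46 µM (MIPE, 11-point) or 0.59 nM-46 µM (NPC, 8-point) in primary screens, 11-point in follow-ups.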

[11] = qHTS of pediatric cancer cell lines to identify multiple opportunities for drug repurposing: Primary screen for NB1643 cells (AID 1347099); further: nearly all actives have a fitted effect of over 50% in size; further: potency means the concentration at half of the fitted maximal effect
Method in brief: as §2

[12] = qHTS of pediatric cancer cell lines to identify multiple opportunities for drug repurposing: Primary screen for LAN-5 cells (AID 1347100); further: potency means the concentration at half of the fitted maximal effect
Method in brief: as §3

[13] = qHTS of pediatric cancer cell lines to identify multiple opportunities for drug repurposing: Primary screen for Rh18 cells (AID 1347102); further: nearly all actives have a fitted effect of over 65% in size; further: potency means the concentration at half of the fitted maximal effect
Method in brief: as §3

[14] = qHTS of pediatric cancer cell lines to identify multiple opportunities for drug repurposing: Primary screen for OHS-50 cells (AID 1347103); further: nearly all actives have a fitted effect of over 40% in size; further: potency means the concentration at half of the fitted maximal effect
Method in brief: as §4

[15] = qHTS of pediatric cancer cell lines to identify multiple opportunities for drug repurposing: Primary screen for RD cells (AID 1347104); further: nearly all actives have a fitted effect of over 55% in size; further: potency means the concentration at half of the fitted maximal effect
Method in brief: as §2

[16] = qHTS of pediatric cancer cell lines to identify multiple opportunities for drug repurposing: Primary screen for BT-12 cells (AID 1347101); further: nearly all actives have a fitted effect of over 25% in size
Method in brief: as §4

[17] = qHTS of pediatric cancer cell lines to identify multiple opportunities for drug repurposing: Primary screen for MG 63 (6-TG R) cells (AID 1347105); further: nearly all actives have a fitted effect of over 50% in size
Method in brief: as §2

SMILES	Potency [1]	Potency [2]	Potency [3]	Potency [4]	Potency [5]	Potency [6]	Potency [7]	Potency [8]	Potency [9]	Potency [10]	Potency [11]	Potency [12]	Potency [13]	Potency [14]	Potency [15]	Potency [16]	Potency [17]
CC1(C)O[C@@H]2[C@@H](CO[C@@]3(COS(N)(=O)=O)OC(C)(C)O[C@@H]23)O1	inactive	inactive	inactive	inactive	inactive	inactive	inactive	inactive	inactive	inactive	inactive	inactive	inactive	inactive	inactive	–	–
CCN(CC)C(=O)N1CCN(C)CC1	inactive	inactive	inactive	inactive	inactive	inactive	inactive	inactive	inactive	inactive	inactive	inactive	inactive	inactive	inactive	inactive	inactive
NCCC(O)(P(=O)(O)O)P(=O)(O)O	inactive	inactive	inactive	inactive	inactive	inactive	inactive	inactive	inactive	inactive	inactive	inactive	inactive	inactive	–	inactive	inactive
C[C@H](CCC(=O)O)[C@H]1CC[C@H]2[C@@H]3C(=O)C[C@@H]4CC(=O)CC[C@]4(C)[C@H]3CC(=O)[C@]12C	inactive	inactive	inactive	inactive	inactive	inactive	inactive	inactive	inactive	inactive	inactive	inactive	inactive	inactive	inactive	inactive	inactive
CNC(=O)CN(CCN(CCN(CC(=O)[O-])CC(=O)NC)CC(=O)[O-])CC(=O)[O-].O.[Gd+3]	inactive	inactive	inactive	inactive	inactive	inactive	inactive	inactive	inactive	inactive	inactive	inactive	inactive	inactive	inactive	inactive	inactive
CN(C)C(=S)SC(=S)N(C)C	3740 nM (active)	841 nM (active)	inactive	668 nM (active)	1 nM (active)	24600 nM (active)	10600 nM (active)	1680 nM (active)	1060 nM (active)	1940 nM (active)	2990 nM (active)	1330 nM (active)	1880 nM (active)	8710 nM (active)	944 nM (active)	–	–
C=CCc1ccc(O)c(OC)c1	inactive	inactive	inactive	inactive	inactive	inactive	inactive	inactive	inactive	inactive	inactive	inactive	inactive	inactive	–	inactive	inactive
CC(=O)Oc1ccc(C(=C2CCCCC2)c2ccc(OC(C)=O)cc2)cc1	inactive	inactive	inactive	inactive	inactive	inactive	inactive	inactive	inactive	inactive	inactive	inactive	inactive	inactive	inactive	inactive	inactive
O=c1ccc2ccccc2o1	inactive	inactive	inactive	inactive	inactive	inactive	inactive	inactive	inactive	inactive	inactive	inactive	inactive	inactive	–	inactive	inactive
CCCCC(=O)O[C@]1(C(=O)CO)CC[C@H]2[C@@H]3CCC4=CC(=O)CC[C@]4(C)[C@H]3[C@@H](O)C[C@@]21C	inactive	inactive	inactive	inactive	inactive	inactive	inactive	inactive	inactive	inactive	inactive	inactive	inactive	–	–	–	–
NC(=O)CC[C@@H]1NC(=O)[C@H](Cc2ccccc2)NC(=O)[C@H](Cc2ccc(O)cc2)NC(=O)CCSSC[C@@H](C(=O)N2CCC[C@H]2C(=O)N[C@@H](CCCN=C(N)N)C(=O)NCC(N)=O)NC(=O)[C@H](CC(N)=O)NC1=O	inactive	inactive	inactive	inactive	inactive	inactive	inactive	inactive	inactive	inactive	inactive	inactive	inactive	inactive	inactive	inactive	inactive
Cc1c(C(N)=O)cc([N+](=O)[O-])cc1[N+](=O)[O-]	inactive	inactive	inactive	inactive	inactive	inactive	inactive	inactive	inactive	inactive	inactive	inactive	inactive	inactive	inactive	inactive	inactive
CC1(C)O[C@@H]2C[C@H]3[C@@H]4C[C@H](F)C5=CC(=O)CC[C@]5(C)[C@H]4[C@@H](O)C[C@]3(C)[C@]2(C(=O)CO)O1	inactive	inactive	inactive	inactive	inactive	inactive	inactive	inactive	inactive	inactive	inactive	inactive	inactive	inactive	inactive	inactive	inactive
CCCN1CCCC[C@H]1C(=O)Nc1c(C)cccc1C	inactive	inactive	inactive	inactive	inactive	inactive	inactive	inactive	inactive	inactive	inactive	inactive	inactive	inactive	inactive	inactive	inactive
CC(=O)OCC(=O)NCCCOc1cccc(CN2CCCCC2)c1	inactive	inactive	inactive	inactive	inactive	inactive	inactive	inactive	inactive	inactive	inactive	inactive	inactive	inactive	inactive	inactive	inactive
Cc1ccnc(NS(=O)(=O)c2ccc(N)cc2)n1	inactive	inactive	inactive	inactive	inactive	inactive	inactive	inactive	inactive	inactive	inactive	inactive	inactive	inactive	inactive	inactive	inactive
COC(=O)[C@@H]1CC2=CC(=O)CC[C@]2(C)[C@@]23O[C@@H]2C[C@@]2(C)[C@@H](CC[C@@]24CCC(=O)O4)[C@H]13	inactive	inactive	inactive	inactive	inactive	inactive	inactive	inactive	inactive	inactive	inactive	inactive	inactive	inactive	inactive	inactive	inactive
O=C(CCCN1CCC(O)(c2ccc(Br)cc2)CC1)c1ccc(F)cc1	inactive	inactive	21100 nM (active)	inactive	inactive	1 nM (active)	inactive	inactive	inactive	inactive	23.7 nM (active)	inactive	–	–	inactive	inactive	inactive
COc1cc(OC)cc(OC)c1	inactive	inactive	inactive	inactive	inactive	inactive	inactive	inactive	inactive	inactive	inactive	inactive	inactive	inactive	inactive	inactive	inactive
CC(=O)OCC(=O)[C@@]1(O)[C@H](C)C[C@H]2[C@@H]3CCC4=CC(=O)C=C[C@]4(C)[C@@]3(F)[C@@H](O)C[C@@]21C	inactive	inactive	inactive	inactive	inactive	inactive	inactive	inactive	inactive	inactive	inactive	inactive	inactive	inactive	inactive	inactive	inactive
Cc1c(F)c(N2CCNC(C)C2)cc2c1c(=O)c(C(=O)O)cn2C1CC1 (stereo unspecified)	inactive	inactive	inactive	inactive	inactive	inactive	inactive	inactive	inactive	inactive	inactive	inactive	inactive	inactive	inactive	inactive	inactive
O=C1OC2(c3ccc(O)cc3Oc3cc(O)ccc32)c2ccccc21	inactive	inactive	inactive	inactive	inactive	inactive	inactive	inactive	inactive	inactive	inactive	inactive	inactive	inactive	–	inactive	inactive
COc1ccc(C2C(=O)c3ccccc3C2=O)cc1	inactive	inactive	inactive	inactive	inactive	inactive	inactive	inactive	inactive	inactive	inactive	inactive	inactive	inactive	inactive	inactive	inactive
COc1cccc(OC)c1C(=O)N[C@@H]1C(=O)N2[C@@H]1SC(C)(C)[C@@H]2C(=O)O	inactive	inactive	inactive	inactive	inactive	inactive	inactive	inactive	inactive	inactive	inactive	inactive	inactive	inactive	inactive	inactive	inactive
CC(=O)Nc1c(I)cc(I)c(C(=O)O)c1I	inactive	inactive	inactive	inactive	inactive	inactive	inactive	inactive	inactive	inactive	inactive	inactive	inactive	inactive	inactive	–	–
CCC(C(=O)OCCN(CC)CC)c1ccccc1 (stereo unspecified)	inactive	inactive	inactive	inactive	23700 nM (active)	inactive	inactive	inactive	–	inactive	inactive	inactive	inactive	inactive	inactive	inactive	inactive
CCOC(=O)c1cccc(N)c1	inactive	inactive	inactive	inactive	inactive	inactive	inactive	inactive	–	inactive	inactive	inactive	inactive	inactive	inactive	inactive	inactive
